Results reported in PubChem BioAssay (EPA / NIEHS).
“And” between values parts separate entries of the source, which are not always exact repeats. Equal entries are not always repeated. Results filed as inconclusive are left out. A structure can be active in one record and inactive in another. The source made the active and inactive calls. How the source made its calls, unless noted: active means hit-call score of the fitted dose curve at least 0.9, where 1 is the maximum; inconclusive means response in the unintended direction; inactive means score below 0.9.

Assays:
[1] = biological target: Estrogen receptor beta (Homo sapiens) (UniProt Q92731); test: OT_ER_ERbERb_1440: Odyssey Thera (OT) 24-hour HEK293T Protein-Complementation Assay for Estrogen Receptor-beta/-beta Homodimer (AID 2283380);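 further: scored as signal increase over DMSO baseline for both agonists and antagonists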
Sequence of Estrogen receptor beta (Homo sapiens) (Q92731 whole entry, looked up, the tested form may be a part): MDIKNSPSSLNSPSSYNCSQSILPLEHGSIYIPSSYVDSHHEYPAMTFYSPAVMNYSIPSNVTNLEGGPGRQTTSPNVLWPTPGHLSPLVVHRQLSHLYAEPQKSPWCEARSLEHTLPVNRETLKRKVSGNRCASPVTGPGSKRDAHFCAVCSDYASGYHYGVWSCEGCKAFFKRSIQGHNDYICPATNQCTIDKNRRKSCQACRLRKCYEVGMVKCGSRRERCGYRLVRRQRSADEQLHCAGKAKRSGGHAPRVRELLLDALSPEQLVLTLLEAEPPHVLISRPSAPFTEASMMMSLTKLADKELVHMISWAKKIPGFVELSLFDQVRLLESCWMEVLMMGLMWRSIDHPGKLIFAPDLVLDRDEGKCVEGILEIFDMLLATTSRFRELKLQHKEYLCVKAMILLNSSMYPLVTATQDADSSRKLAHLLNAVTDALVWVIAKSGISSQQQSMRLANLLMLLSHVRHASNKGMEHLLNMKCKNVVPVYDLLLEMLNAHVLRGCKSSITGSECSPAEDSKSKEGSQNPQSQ
In short: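 HEK293T cells stably expressing ER beta LBD (aa 310-547) homodimer fragment-complementation reporter, dosed 24 h. Cells formaldehyde-fixed, Draq5-stained; gain in nuclear (agonist) or nuclear plus cytoplasmic (antagonist) fluorescence versus DMSO read by laser scanning cytometry.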

[2] = biological target: Estrogen receptor (Homo sapiens) (UniProt P03372); test: OT_ERa_GFPERaERE_0480: Odyssey Thera (OT) 8-hour HeLa Transcription Induction Assay for Estrogen Receptor (AID 2283381; active means hit-call score of the fitted dose curve at least 0.9, where 1 is the maximum; inactive means score below 0.9)
Sequence of Estrogen receptor (Homo sapiens) (P03372 whole entry, looked up): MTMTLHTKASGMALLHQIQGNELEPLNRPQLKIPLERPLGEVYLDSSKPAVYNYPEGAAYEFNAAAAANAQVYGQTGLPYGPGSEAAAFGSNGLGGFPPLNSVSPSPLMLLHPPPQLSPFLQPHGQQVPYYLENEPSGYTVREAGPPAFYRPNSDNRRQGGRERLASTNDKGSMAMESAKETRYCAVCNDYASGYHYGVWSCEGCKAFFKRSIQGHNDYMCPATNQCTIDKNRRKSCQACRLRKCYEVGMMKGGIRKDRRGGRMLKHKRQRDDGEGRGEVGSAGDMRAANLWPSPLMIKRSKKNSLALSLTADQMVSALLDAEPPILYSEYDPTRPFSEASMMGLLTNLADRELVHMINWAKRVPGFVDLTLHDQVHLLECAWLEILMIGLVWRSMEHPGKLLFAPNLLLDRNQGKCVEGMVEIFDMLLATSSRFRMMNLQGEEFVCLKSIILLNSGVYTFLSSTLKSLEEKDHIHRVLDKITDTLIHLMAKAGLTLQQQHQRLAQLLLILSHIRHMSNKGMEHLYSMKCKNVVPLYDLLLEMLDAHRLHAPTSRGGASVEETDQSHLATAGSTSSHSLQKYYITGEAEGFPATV
In short: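 Fluorescence microscopy with high-content image analysis measures ERE-driven GFP induction in HeLa cells at 8 h post-dose. Increases fitted against DMSO baseline.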

[3] = biological target: Estrogen receptor (Homo sapiens) (UniProt P03372); test: OT_ERa_GFPERaERE_0120: Odyssey Thera (OT) 2-hour HeLa Transcription Induction Assay for Estrogen Receptor (AID 2283382)
In short: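 Fluorescence-microscopy images of the GFP-ERα/ERE reporter, scored by high-content image algorithms, give the readout. HeLa exposure lasted 2 h, and only signal increase over DMSO was fitted.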

[4] = biological target: Bile acid receptor (Homo sapiens) (UniProt Q96RI1); test: OT_FXR_FXRSRC1_0480: Odyssey Thera (OT) 8-hour HEK293T Protein-Complementation Assay for Farnesoid X receptor/SRC-1 Co-activator (AID 2283383)
Sequence of Bile acid receptor (Homo sapiens) (Q96RI1 whole entry, looked up, the tested form may be a part): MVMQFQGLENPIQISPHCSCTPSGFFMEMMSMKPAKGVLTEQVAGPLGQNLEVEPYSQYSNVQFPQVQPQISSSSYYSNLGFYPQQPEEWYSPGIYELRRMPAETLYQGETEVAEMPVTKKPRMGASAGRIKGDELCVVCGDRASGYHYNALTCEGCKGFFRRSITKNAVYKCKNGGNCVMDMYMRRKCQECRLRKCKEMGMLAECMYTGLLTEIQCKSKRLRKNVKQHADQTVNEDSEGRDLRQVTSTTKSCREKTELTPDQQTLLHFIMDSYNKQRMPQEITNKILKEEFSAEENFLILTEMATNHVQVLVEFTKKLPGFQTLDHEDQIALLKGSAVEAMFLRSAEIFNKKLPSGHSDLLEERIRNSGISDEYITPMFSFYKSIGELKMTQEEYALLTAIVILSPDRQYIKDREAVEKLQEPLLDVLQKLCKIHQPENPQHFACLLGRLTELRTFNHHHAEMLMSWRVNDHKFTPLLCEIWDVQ
In short: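 Binding of FXR to coactivator SRC-1 was read as fluorescence from a reconstituted split reporter in HEK293T cells, 8 h after chemical addition. Only increases in signal versus DMSO were fit.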

[5] = biological target: Retinoic acid receptor RXR-alpha (Homo sapiens) (UniProt P19793); test: OT_NURR1_NURR1RXRa_0480: Odyssey Thera (OT) 8-hour HEK293T Protein Complementation Assay for Nurr1/retinoid X receptor (RXR) (AID 2283385)
Sequence of Retinoic acid receptor RXR-alpha (Homo sapiens) (P19793 whole entry, looked up, the tested form may be a part): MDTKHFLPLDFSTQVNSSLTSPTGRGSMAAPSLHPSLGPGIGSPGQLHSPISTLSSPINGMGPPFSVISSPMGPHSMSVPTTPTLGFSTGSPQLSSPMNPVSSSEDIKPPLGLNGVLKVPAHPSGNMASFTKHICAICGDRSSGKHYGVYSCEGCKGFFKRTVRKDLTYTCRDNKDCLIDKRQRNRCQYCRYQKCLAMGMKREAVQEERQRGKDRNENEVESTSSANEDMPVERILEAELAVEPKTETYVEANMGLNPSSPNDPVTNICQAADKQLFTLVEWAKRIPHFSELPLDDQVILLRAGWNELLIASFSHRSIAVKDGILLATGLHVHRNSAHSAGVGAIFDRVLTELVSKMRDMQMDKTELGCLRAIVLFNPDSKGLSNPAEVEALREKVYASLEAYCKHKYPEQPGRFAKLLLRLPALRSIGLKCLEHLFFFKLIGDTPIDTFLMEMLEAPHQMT
In short: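 Interaction of Nurr1 with RXRα read as reconstituted reporter fluorescence in a HEK293T fragment-complementation system, 8 h post-treatment; increase over DMSO baseline analysed.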

[6] = biological target: Retinoic acid receptor RXR-alpha (Homo sapiens) (UniProt P19793); test: OT_NURR1_NURR1RXRa_1440: Odyssey Thera (OT) 24-hour HEK293T Protein Complementation Assay for Nurr1/retinoid X receptor (RXR) (AID 2283386)
In short: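 Gain in fluorescence, fitted relative to DMSO, reflects Nurr1–RXRα association in HEK293T cells after 24 h dosing. Bait and prey are each linked to a reporter-protein fragment that reassembles on interaction.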

[7] = biological target: Peroxisome proliferator-activated receptor gamma (Homo sapiens) (UniProt P37231); test: OT_PPARg_PPARgSRC1_0480: Odyssey Thera (OT) 8-hour Protein-Complementation Assay for Peroxisome Proliferator-activated Receptor Gamma / SRC-1 Co-activator (AID 2283387);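 further: nuclear to cytoplasmic split Venus YFP fluorescence ratio reporting PPARg SRC-1 interaction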
Sequence of Peroxisome proliferator-activated receptor gamma (Homo sapiens) (P37231 whole entry, looked up, the tested form may be a part): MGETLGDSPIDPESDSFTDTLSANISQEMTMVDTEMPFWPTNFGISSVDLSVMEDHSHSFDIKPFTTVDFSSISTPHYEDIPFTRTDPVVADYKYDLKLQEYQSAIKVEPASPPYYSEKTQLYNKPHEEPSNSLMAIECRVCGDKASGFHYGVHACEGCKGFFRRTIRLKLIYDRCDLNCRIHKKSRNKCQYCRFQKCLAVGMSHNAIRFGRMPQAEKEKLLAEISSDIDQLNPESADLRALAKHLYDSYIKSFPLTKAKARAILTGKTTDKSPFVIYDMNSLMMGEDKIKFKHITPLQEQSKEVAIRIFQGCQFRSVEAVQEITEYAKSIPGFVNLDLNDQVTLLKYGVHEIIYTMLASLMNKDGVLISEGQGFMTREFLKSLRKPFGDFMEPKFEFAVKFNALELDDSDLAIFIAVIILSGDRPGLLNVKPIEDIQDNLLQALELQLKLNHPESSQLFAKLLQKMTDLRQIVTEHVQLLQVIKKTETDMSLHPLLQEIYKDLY
In short: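 HEK293T transiently transfected with PPARg and SRC-1 fused to Venus YFP fragments, compounds 8 h at 37C. Fixed, Draq5-stained cells imaged; nuclear/cytoplasmic 488 nm fluorescence ratio over at least 350 cells per image; gain fitted versus DMSO.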

[8] = biological target: Peroxisome proliferator-activated receptor gamma (Homo sapiens) (UniProt P37231); test: OT_PPARg_PPARgSRC1_1440: Odyssey Thera (OT) 24-hour Protein-Complementation Assay for Peroxisome Proliferator-activated Receptor Gamma/ SRC-1 Co-activator (AID 2283388)
In short: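 Transient HEK293T, YFP fragments 1-158/159-239 (mutant IFP1/IFP2) fused to PPARg/SRC-1; 24 h dosing; fix 4% formaldehyde, Draq5; Opera imaging 488/635 nm; N/C ratio, gain vs DMSO.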

[9] = biological target: Bile acid receptor (Homo sapiens) (UniProt Q96RI1); test: OT_FXR_FXRSRC1_1440: Odyssey Thera (OT) 24-hour HEK293T Protein-Complementation Assay for Farnesoid X receptor/SRC-1 Co-activator (AID 2283384)
In short: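 Protein-fragment complementation: FXR and SRC-1 fused to reporter fragments that reassemble on interaction, read by fluorescence intensity. Human HEK293T cells measured 24 h post-dose; positive-direction fit versus DMSO.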

[10] = CEETOX_H295R_OHPREG: CeeTox H295R High-throughput Steroidogenesis Assay for OH-Pregnenolone (OHPREG) (AID 2283434; active means hit-call score of the fitted dose curve at least 0.9, where 1 is the maximum; inactive means score below 0.9); conditions: actives raise or lower the signal
In short: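 H295R, 10 uM forskolin pre-stim 48 h; test chemical 48 h, 0.1% DMSO final. MTBE extraction, reverse-phase C18 HPLC-ESI+ MS/MS of medium. Gain/loss vs DMSO; viability by MTT in same wells.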

[11] = CEETOX_H295R_CORTIC: CeeTox H295R High-throughput Steroidogenesis Assay for Corticosterone (CORTIC) (AID 2283437; active means hit-call score of the fitted dose curve at least 0.9, where 1 is the maximum; inactive means score below 0.9;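 further: corticosterone secreted into medium quantified by mass spectrometry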;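 on AC50: human H295R adrenal cells prestimulated with forskolin before chemical exposure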); conditions: actives raise or lower the signal
In short: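 48 h forskolin (10 uM) prestim, then 48 h chemical exposure, final DMSO 0.1%. Readout: corticosterone in medium by LC-MS/MS after MTBE extraction. Gain/loss fit vs DMSO; MTT viability in same wells.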

[12] = CEETOX_H295R_CORTISOL: CeeTox H295R High-throughput Steroidogenesis Assay for Cortisol (AID 2283438; active means hit-call score of the fitted dose curve at least 0.9, where 1 is the maximum; inactive means score below 0.9); conditions: actives raise or lower the signal
In short: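 Cortisol measured by HPLC-MS/MS after MTBE extraction of medium from H295R cells exposed 48 h to chemical (0.1% DMSO), following 48 h prestimulation with 10 uM forskolin. Viability assessed by MTT in the same wells.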

[13] = CEETOX_H295R_DOC: CeeTox H295R High-throughput Steroidogenesis Assay for DOC (AID 2283439; active means hit-call score of the fitted dose curve at least 0.9, where 1 is the maximum; inactive means score below 0.9); conditions: actives raise or lower the signal
In short: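 11-Deoxycorticosterone quantified in medium by MTBE extraction and HPLC-MS/MS after 48 h chemical exposure (0.1% DMSO) of forskolin-primed (10 uM, 48 h) H295R cells. Same-well MTT viability; data fitted bidirectionally against DMSO.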

[14] = CEETOX_H295R_11DCORT: CeeTox H295R High-throughput Steroidogenesis Assay for 11-Deoxycortisol (11DCORT) (AID 2283432; active means hit-call score of the fitted dose curve at least 0.9, where 1 is the maximum; inactive means score below 0.9;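 on AC50: human adrenal H295R cells prestimulated with 10 µM forskolin for 48 h; 11-deoxycortisol secreted into the medium measured by LC-MS/MS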); conditions: actives raise or lower the signal
In short: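 H295R cells prestimulated 48 h with 10 uM forskolin, then exposed 48 h to chemical in 0.1% DMSO. 11-Deoxycortisol in medium quantified by HPLC-MS/MS after MTBE extraction; bidirectional fit versus DMSO. MTT viability read in same wells.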

[15] = CEETOX_H295R_ANDR: CeeTox H295R High-throughput Steroidogenesis Assay for Androstenedione (ANDR) (AID 2283436; active means hit-call score of the fitted dose curve at least 0.9, where 1 is the maximum; inactive means score below 0.9;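 further: human H295R adrenal cells exposed for 48 h with androstenedione measured in medium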); conditions: actives raise or lower the signal
In short: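 48 h chemical exposure, H295R cells, DMEM/F12 + ITS+ and Nu-Serum. Medium androstenedione: MTBE extraction, C18 reverse-phase HPLC, ESI+ MS/MS. Fit bidirectional vs DMSO; MTT viability in same wells.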

[16] = CEETOX_H295R_ESTRADIOL: CeeTox H295R High-throughput Steroidogenesis Assay for Estradiol (AID 2283440; active means hit-call score of the fitted dose curve at least 0.9, where 1 is the maximum; inactive means score below 0.9;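 further: estradiol secreted into medium quantified by LC-MS/MS after dansyl derivatisation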); conditions: actives raise or lower the signal
In short: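 Following OECD 456 with minor changes, H295R cells received 10 uM forskolin for 48 h and then test chemical for 48 h. Hormone output was read by HPLC-MS/MS, with cytotoxic concentrations diluted until MTT viability reached ≥70%.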

[17] = CEETOX_H295R_ESTRONE: CeeTox H295R High-throughput Steroidogenesis Assay for Estrone (AID 2283441; active means hit-call score of the fitted dose curve at least 0.9, where 1 is the maximum; inactive means score below 0.9;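 on AC50: human adrenal H295R cells prestimulated with forskolin for two days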); conditions: actives raise or lower the signal
In short: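 Estrone secreted into medium quantified by LC-MS/MS after dansyl chloride derivatization, following 48 h chemical exposure (0.1% DMSO final) of forskolin-prestimulated (10 uM, 48 h) H295R cells; gain or loss fitted against DMSO; MTT viability in same wells.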

[18] = biological target: Agonist Androgen Response Element (ARE), AR (gene 367) (UniProt P10275); test: OT_AR_ARELUC_AG_1440: Odyssey Thera (OT) 24-hour CHO-K1 Luciferase Assay for Agonist Androgen Response Element (ARE) (AID 2283379)
Sequence of Agonist Androgen Response Element (ARE), AR (gene 367) (P10275 whole entry, looked up): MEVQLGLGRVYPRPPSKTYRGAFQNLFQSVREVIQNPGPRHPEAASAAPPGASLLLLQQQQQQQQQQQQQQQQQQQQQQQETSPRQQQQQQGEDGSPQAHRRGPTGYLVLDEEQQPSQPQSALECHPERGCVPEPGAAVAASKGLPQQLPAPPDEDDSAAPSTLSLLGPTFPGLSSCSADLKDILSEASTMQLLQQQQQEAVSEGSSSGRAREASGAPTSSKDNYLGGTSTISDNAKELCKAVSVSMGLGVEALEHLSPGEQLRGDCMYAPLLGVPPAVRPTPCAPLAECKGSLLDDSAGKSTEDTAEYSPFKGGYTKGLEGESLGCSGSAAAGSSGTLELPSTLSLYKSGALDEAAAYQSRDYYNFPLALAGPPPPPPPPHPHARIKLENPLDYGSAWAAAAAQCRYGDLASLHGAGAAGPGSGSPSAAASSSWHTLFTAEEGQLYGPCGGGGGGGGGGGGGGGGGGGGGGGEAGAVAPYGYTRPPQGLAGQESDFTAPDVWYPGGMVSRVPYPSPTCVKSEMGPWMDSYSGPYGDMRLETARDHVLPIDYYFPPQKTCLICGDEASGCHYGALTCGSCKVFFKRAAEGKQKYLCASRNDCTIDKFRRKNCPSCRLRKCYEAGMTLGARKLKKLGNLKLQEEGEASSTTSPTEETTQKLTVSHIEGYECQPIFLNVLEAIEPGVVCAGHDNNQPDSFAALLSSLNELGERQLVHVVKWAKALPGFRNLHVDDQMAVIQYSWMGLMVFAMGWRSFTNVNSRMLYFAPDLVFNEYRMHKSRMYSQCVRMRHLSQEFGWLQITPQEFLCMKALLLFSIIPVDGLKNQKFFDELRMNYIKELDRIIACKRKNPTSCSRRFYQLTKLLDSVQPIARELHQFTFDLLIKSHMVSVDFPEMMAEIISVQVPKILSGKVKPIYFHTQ
In short: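 Gain-of-signal reporter endpoint: cells (CHO-K1, hamster) are treated 24 h, luciferin/ATP reagent added, and luminescence compared with DMSO baseline.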

Measured: AC50

O=c1ccc2ccccc2o1
inactive: [1] | [2] | [3] | [4] | [5] | [6] | [7] | [8]

CC(O)CC(C)(C)O (stereo not drawn)
inactive: [5] | [7] | [8]

c1ccc2n[nH]nc2c1
inactive: [1] | [5] | [6] | [7] | [8]

CCCCCCCCOc1ccc(C(=O)c2ccccc2)c(O)c1
inactive: [2] | [3] | [4] | [9] | [5] | [7] | [8]

c1ccc2ccccc2c1
inactive: [2] | [3] | [9] | [6] | [7] | [8]

CCCCCCCC[Si](OCC)(OCC)OCC
inactive: [1] | [5] | [6] | [7] | [8] | [10] | [11] | [12] | [13]

NC(=O)c1nc(-c2cccc(-c3cc(F)ccc3OCC(F)(F)C(F)(F)F)c2)n[nH]1
not listed: [4] | [5] | [6] | [9] | [18]
inactive: all other assays above

Oc1ccccc1
inactive: [9] | [5] | [6] | [7] | [8]

C[C@]12CC[C@@H]3c4ccc(O)cc4CC[C@H]3[C@@H]1CC[C@H]2O
inactive: [5] | [6] | [7] | [8]
active: [14] 3.52 µM | [10] 1.22 µM | [11] 2.13 µM | [12] 2.17 µM | [13] 3.31 µM

CCCCCCCCCC(=O)O
inactive: [18] | [5] | [6] | [8]

CCN(Cc1cccc(S(=O)(=O)O)c1)c1ccc(C(=C2C=CC(=[N+](CC)Cc3cccc(S(=O)(=O)O)c3)C=C2)c2ccccc2S(=O)(=O)[O-])cc1
active: [6] 46.6 µM
inactive: [1] | [2] | [3] | [4] | [5] | [6] | [7] | [8]

Cc1ccc2oc(CN(Cc3ccccc3)C(=O)Nc3c(F)cc(F)cc3F)c(-c3ccc(Cl)cc3)c2c1
active: [13] 1.36 µM
not listed: [5] | [6] | [15] | [18]
inactive: all other assays above

CC1=CC(=O)/C(=C(/C)O)C(=O)O1
inactive: [1] | [2] | [3] | [4] | [9] | [5] | [6] | [7] | [8]

Cc1ncc(CO)c(CO)c1O
inactive: [4] | [9] | [5] | [6] | [7] | [8]

O=C1CCC(C2CCCCC2)CC1
inactive: [1] | [4] | [9] | [5] | [6] | [7] | [8] | [14] | [11] | [12] | [13]
active: [4] 33.1 µM and 50 µM | [9] 38.4 µM | [10] 80.4 µM

Cc1c2ccccc2c(C)c2c1ccc1ccccc12
active: [4] 14.3 µM | [17] 0.657 µM
not listed: [6] | [18]
inactive: all other assays above

O=C(O)c1ccccc1-n1cc(C(=O)O)c(=O)c2cc(Nc3c(F)cc(F)cc3Cl)c(Cl)cc21
inactive: [1] | [2] | [3] | [4] | [9] | [5] | [6] | [7] | [8]

O=c1[nH]sc2ccccc12
active: [2] 91.7 µM
inactive: [1] | [3] | [7] | [8]

CN1C(=O)CC[C@H]1c1cccnc1
inactive: [1] | [6] | [7] | [8]

Cc1cccc2ccccc12
inactive: [2] | [3] | [4] | [5] | [6] | [7] | [8]

Cc1cc2c(cc1C(F)(F)F)N(C(=O)Nc1ccc(Oc3cccnc3C)nc1)CC2
active: [4] 19.1 µM | [9] 4.55 µM | [5] 29.2 µM | [14] 0.381 µM | [10] 0.495 µM | [12] 0.588 µM | [13] 0.227 µM
not listed: [15] | [18]
inactive: all other assays above
